In PMC11006913:
Where a chain is given by its changes, count along the chain named.

Key:
Experiment in all cases: PBM; 200 nM protein, PBS
Conditions in all cases: dsDNA, one strand shown
HOXB4 [1] = target: HOXB4 (Homo sapiens, UniProt P17483 148-234)
VENTX [2] = target: T1, VENTX (Homo sapiens, UniProt O95231 78-163, R121Q)
T1 sequence: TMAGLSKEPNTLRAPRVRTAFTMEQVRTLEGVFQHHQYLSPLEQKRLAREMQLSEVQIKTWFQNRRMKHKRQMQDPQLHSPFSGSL

HOXB9 [3] = target: HOXB9 (Homo sapiens, UniProt P17482 171-250, T197M)
VENTX [4] = target: T2, VENTX (Homo sapiens, UniProt O95231 78-163)
T2 sequence: T1 sequence with Q44R

HOXA7 [5] = target: HOXA7 (Homo sapiens, UniProt P31268 116-202)
PAX4 [6] = target: T3, PAX4 (Homo sapiens, UniProt O43316 9-242, R200K)
T3 sequence: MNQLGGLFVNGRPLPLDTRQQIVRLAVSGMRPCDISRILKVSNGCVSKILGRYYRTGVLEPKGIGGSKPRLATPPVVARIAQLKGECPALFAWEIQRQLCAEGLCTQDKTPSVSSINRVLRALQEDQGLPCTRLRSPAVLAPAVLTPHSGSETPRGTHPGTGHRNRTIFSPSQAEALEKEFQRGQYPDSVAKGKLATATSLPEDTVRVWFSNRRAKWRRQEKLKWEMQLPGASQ

VENTX [7] = target: T4, VENTX (Homo sapiens, UniProt O95231 78-163, Y115F)
T4 sequence: T1 sequence with Y38F, Q44R

PAX4 [8] = target: T5, PAX4 (Homo sapiens, UniProt O43316 9-242)
T5 sequence: T3 sequence with K192R

HOXB9 [9] = target: HOXB9 (Homo sapiens, UniProt P17482 171-250)
HOXB4 [10] = target: HOXB4 (Homo sapiens, UniProt P17483 148-234, V174I)
PAX4 [11] = target: T6, PAX4 (Homo sapiens, UniProt O43316 9-242, R200Q)
T6 sequence: T3 sequence with K192Q

PAX4 [12] = target: T7, PAX4 (Homo sapiens, UniProt O43316 9-242, F177V)
T7 sequence: T3 sequence with F169V, K192R

PAX4 [13] = target: T8, PAX4 (Homo sapiens, UniProt O43316 9-242, F177Y)
T8 sequence: T3 sequence with F169Y, K192R

HOXB9 [14] = target: HOXB9 (Homo sapiens, UniProt P17482 171-250, R186Q)
PAX4 [15] = target: T9, PAX4 (Homo sapiens, UniProt O43316 9-242, R227W)
T9 sequence: T3 sequence with K192R, R219W

HOXA7 [16] = target: HOXA7 (Homo sapiens, UniProt P31268 116-202, W177C)
HOXA4 [17] = target: HOXA4 (Homo sapiens, UniProt Q00056 201-287, W262R)
HOXA2 [18] = target: HOXA2 (Homo sapiens, UniProt O43364 129-215, R185T)
HOXA4 [19] = target: HOXA4 (Homo sapiens, UniProt Q00056 201-287, R217L)
MSX2 [20] = target: MSX2 (Homo sapiens, UniProt P35548 130-214, R199I)
HOXA2 [21] = target: HOXA2 (Homo sapiens, UniProt O43364 129-215, R185K)
HOXA4 [22] = target: HOXA4 (Homo sapiens, UniProt Q00056 201-287)
MSX2 [23] = target: MSX2 (Homo sapiens, UniProt P35548 130-214)
MSX2 [24] = target: MSX2 (Homo sapiens, UniProt P35548 130-214, F161Y)
HOXA2 [25] = target: HOXA2 (Homo sapiens, UniProt O43364 129-215, Y150S)
HOXA4 [26] = target: HOXA4 (Homo sapiens, UniProt Q00056 201-287, W262F)
HOXA2 [27] = target: HOXA2 (Homo sapiens, UniProt O43364 129-215)
SHOX = SHOX (Homo sapiens, UniProt O15266 103-189, R173C)
VAX1 [28] = target: VAX1 (Homo sapiens, UniProt Q5SQQ9 86-172)
VAX1 [29] = target: VAX1 (Homo sapiens, UniProt Q5SQQ9 86-172, T142I)
VAX1 [30] = target: VAX1 (Homo sapiens, UniProt Q5SQQ9 86-172, K157R)
Chain of VAX1 (Homo sapiens, UniProt Q5SQQ9 86-172, K157R) (Q5SQQ9 86-172 K157R): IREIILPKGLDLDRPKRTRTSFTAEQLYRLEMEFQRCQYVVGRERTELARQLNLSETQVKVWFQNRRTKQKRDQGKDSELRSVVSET

Chain of HOXB4 (Homo sapiens, UniProt P17483 148-234, V174I) (P17483 148-234 V174I): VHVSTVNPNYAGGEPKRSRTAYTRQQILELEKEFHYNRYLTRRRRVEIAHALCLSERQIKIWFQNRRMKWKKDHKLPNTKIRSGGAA
Chain of HOXB4 (Homo sapiens, UniProt P17483 148-234) (P17483 148-234): as the sequence (P17483 148-234 V174I) above, with I27V counted along it
Chain of HOXA2 (Homo sapiens, UniProt O43364 129-215, R185K) (O43364 129-215 R185K): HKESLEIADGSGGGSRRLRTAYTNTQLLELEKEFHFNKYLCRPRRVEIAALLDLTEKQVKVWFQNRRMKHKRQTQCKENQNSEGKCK
Chain of HOXA4 (Homo sapiens, UniProt Q00056 201-287) (Q00056 201-287): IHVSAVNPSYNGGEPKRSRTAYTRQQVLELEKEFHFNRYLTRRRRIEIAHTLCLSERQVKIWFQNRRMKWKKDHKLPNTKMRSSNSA
Chain of HOXA4 (Homo sapiens, UniProt Q00056 201-287, W262R) (Q00056 201-287 W262R): as the sequence (Q00056 201-287) above, with W62R counted along it
Chain of HOXA4 (Homo sapiens, UniProt Q00056 201-287, R217L) (Q00056 201-287 R217L): as the sequence (Q00056 201-287) above, with R17L counted along it
Chain of HOXA2 (Homo sapiens, UniProt O43364 129-215, Y150S) (O43364 129-215 Y150S): as the sequence (O43364 129-215 R185K) above, with Y22S, K57R counted along it
Chain of HOXA2 (Homo sapiens, UniProt O43364 129-215) (O43364 129-215): as the sequence (O43364 129-215 R185K) above, with K57R counted along it
Chain of HOXA2 (Homo sapiens, UniProt O43364 129-215, R185T) (O43364 129-215 R185T): as the sequence (O43364 129-215 R185K) above, with K57T counted along it
Chain of HOXA4 (Homo sapiens, UniProt Q00056 201-287, W262F) (Q00056 201-287 W262F): as the sequence (Q00056 201-287) above, with W62F counted along it
Chain of HOXA7 (Homo sapiens, UniProt P31268 116-202, W177C) (P31268 116-202 W177C): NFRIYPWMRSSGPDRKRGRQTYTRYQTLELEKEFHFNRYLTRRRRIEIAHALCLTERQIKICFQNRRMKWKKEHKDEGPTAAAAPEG
Chain of VAX1 (Homo sapiens, UniProt Q5SQQ9 86-172, T142I) (Q5SQQ9 86-172 T142I): as the sequence (Q5SQQ9 86-172 K157R) above, with T57I, R72K counted along it
Chain of VAX1 (Homo sapiens, UniProt Q5SQQ9 86-172) (Q5SQQ9 86-172): as the sequence (Q5SQQ9 86-172 K157R) above, with R72K counted along it
Chain of SHOX (O15266 103-189 R173C): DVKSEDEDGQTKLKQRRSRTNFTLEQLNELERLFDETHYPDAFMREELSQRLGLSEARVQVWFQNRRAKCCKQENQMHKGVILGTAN
Chain of HOXA7 (Homo sapiens, UniProt P31268 116-202) (P31268 116-202): as the sequence (P31268 116-202 W177C) above, with C62W counted along it
Chain of MSX2 (Homo sapiens, UniProt P35548 130-214, R199I) (P35548 130-214 R199I): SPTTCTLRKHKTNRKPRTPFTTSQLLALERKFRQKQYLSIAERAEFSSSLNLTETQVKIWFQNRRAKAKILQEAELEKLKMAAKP
Chain of HOXB9 (Homo sapiens, UniProt P17482 171-250) (P17482 171-250): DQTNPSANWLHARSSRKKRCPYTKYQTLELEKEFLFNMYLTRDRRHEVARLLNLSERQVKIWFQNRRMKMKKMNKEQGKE
Chain of MSX2 (Homo sapiens, UniProt P35548 130-214) (P35548 130-214): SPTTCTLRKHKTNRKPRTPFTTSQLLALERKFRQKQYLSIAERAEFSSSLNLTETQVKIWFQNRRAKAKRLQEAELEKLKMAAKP
Chain of MSX2 (Homo sapiens, UniProt P35548 130-214, F161Y) (P35548 130-214 F161Y): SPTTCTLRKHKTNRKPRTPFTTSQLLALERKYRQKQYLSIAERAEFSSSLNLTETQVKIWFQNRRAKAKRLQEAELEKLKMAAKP
Chain of HOXB9 (Homo sapiens, UniProt P17482 171-250, T197M) (P17482 171-250 T197M): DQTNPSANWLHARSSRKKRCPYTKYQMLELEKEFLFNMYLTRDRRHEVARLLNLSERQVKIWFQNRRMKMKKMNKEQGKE
Chain of HOXB9 (Homo sapiens, UniProt P17482 171-250, R186Q) (P17482 171-250 R186Q): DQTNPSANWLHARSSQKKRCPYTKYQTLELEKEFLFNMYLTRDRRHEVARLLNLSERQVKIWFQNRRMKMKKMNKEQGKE

GACCAGGC
binding signal (HOXB4 [1]): 7.9 upbm affinity estimate (log intensity, higher = more binding, comparable within an allelic series)
binding signal (VENTX [2]): 8.15 upbm affinity estimate (log intensity, higher = more binding, comparable within an allelic series)
binding signal (HOXB9 [3]): 8.29 upbm affinity estimate (log intensity, higher = more binding, comparable within an allelic series)
binding signal (VENTX [4]): 8.13 upbm affinity estimate (log intensity, higher = more binding, comparable within an allelic series)
binding signal (HOXA7 [5]): 8.38 upbm affinity estimate (log intensity, higher = more binding, comparable within an allelic series)
binding signal (PAX4 [6]): 9.22 upbm affinity estimate (log intensity, higher = more binding, comparable within an allelic series)
binding signal (VENTX [7]): 8.13 upbm affinity estimate (log intensity, higher = more binding, comparable within an allelic series)
binding signal (PAX4 [8]): 9.45 upbm affinity estimate (log intensity, higher = more binding, comparable within an allelic series)
binding signal (HOXB9 [9]): 8.23 upbm affinity estimate (log intensity, higher = more binding, comparable within an allelic series)
binding signal (HOXB4 [10]): 7.99 upbm affinity estimate (log intensity, higher = more binding, comparable within an allelic series)
binding signal (PAX4 [11]): 9.45 upbm affinity estimate (log intensity, higher = more binding, comparable within an allelic series)
binding signal (PAX4 [12]): 9.26 upbm affinity estimate (log intensity, higher = more binding, comparable within an allelic series)
binding signal (PAX4 [13]): 9.29 upbm affinity estimate (log intensity, higher = more binding, comparable within an allelic series)
binding signal (HOXB9 [14]): 8.26 upbm affinity estimate (log intensity, higher = more binding, comparable within an allelic series)
binding signal (PAX4 [15]): 9.37 upbm affinity estimate (log intensity, higher = more binding, comparable within an allelic series)
binding signal (HOXA7 [16]): 8.39 upbm affinity estimate (log intensity, higher = more binding, comparable within an allelic series)

GCCGCCGC
binding signal (HOXB4 [1]): 7.18 upbm affinity estimate (log intensity, higher = more binding, comparable within an allelic series)
binding signal (VENTX [2]): 7.93 upbm affinity estimate (log intensity, higher = more binding, comparable within an allelic series)
binding signal (HOXA4 [17]): 9.6 upbm affinity estimate (log intensity, higher = more binding, comparable within an allelic series)
binding signal (VENTX [4]): 7.88 upbm affinity estimate (log intensity, higher = more binding, comparable within an allelic series)
binding signal (VENTX [7]): 7.83 upbm affinity estimate (log intensity, higher = more binding, comparable within an allelic series)
binding signal (HOXA2 [18]): 6.96 upbm affinity estimate (log intensity, higher = more binding, comparable within an allelic series)
binding signal (HOXA4 [19]): 9.61 upbm affinity estimate (log intensity, higher = more binding, comparable within an allelic series)
binding signal (HOXB4 [10]): 7.39 upbm affinity estimate (log intensity, higher = more binding, comparable within an allelic series)
binding signal (MSX2 [20]): 9.4 upbm affinity estimate (log intensity, higher = more binding, comparable within an allelic series)
binding signal (HOXA2 [21]): 9.77 upbm affinity estimate (log intensity, higher = more binding, comparable within an allelic series)
binding signal (HOXA4 [22]): 9.67 upbm affinity estimate (log intensity, higher = more binding, comparable within an allelic series)
binding signal (MSX2 [23]): 9.37 upbm affinity estimate (log intensity, higher = more binding, comparable within an allelic series)
binding signal (MSX2 [24]): 9.42 upbm affinity estimate (log intensity, higher = more binding, comparable within an allelic series)
binding signal (HOXA2 [25]): 10.3 upbm affinity estimate (log intensity, higher = more binding, comparable within an allelic series)
binding signal (HOXA4 [26]): 9.69 upbm affinity estimate (log intensity, higher = more binding, comparable within an allelic series)
binding signal (HOXA2 [27]): 6.9 upbm affinity estimate (log intensity, higher = more binding, comparable within an allelic series)

ACTCATTA
binding signal (HOXB4 [1]): 13 upbm affinity estimate (log intensity, higher = more binding, comparable within an allelic series)
binding signal (VENTX [2]): 11.6 upbm affinity estimate (log intensity, higher = more binding, comparable within an allelic series)
binding signal (HOXA4 [17]): 10.7 upbm affinity estimate (log intensity, higher = more binding, comparable within an allelic series)
binding signal (VENTX [4]): 12.4 upbm affinity estimate (log intensity, higher = more binding, comparable within an allelic series)
binding signal (VENTX [7]): 11.7 upbm affinity estimate (log intensity, higher = more binding, comparable within an allelic series)
binding signal (HOXA2 [18]): 13 upbm affinity estimate (log intensity, higher = more binding, comparable within an allelic series)
binding signal (HOXA4 [19]): 12.1 upbm affinity estimate (log intensity, higher = more binding, comparable within an allelic series)
binding signal (HOXB4 [10]): 13.6 upbm affinity estimate (log intensity, higher = more binding, comparable within an allelic series)
binding signal (SHOX): 9.29 upbm affinity estimate (log intensity, higher = more binding, comparable within an allelic series)
binding signal (HOXA2 [21]): 13.5 upbm affinity estimate (log intensity, higher = more binding, comparable within an allelic series)
binding signal (HOXA4 [22]): 13.8 upbm affinity estimate (log intensity, higher = more binding, comparable within an allelic series)
binding signal (VAX1 [28]): 13.2 upbm affinity estimate (log intensity, higher = more binding, comparable within an allelic series)
binding signal (VAX1 [29]): 13.1 upbm affinity estimate (log intensity, higher = more binding, comparable within an allelic series)
binding signal (HOXA2 [25]): 10.9 upbm affinity estimate (log intensity, higher = more binding, comparable within an allelic series)
binding signal (HOXA4 [26]): 11.7 upbm affinity estimate (log intensity, higher = more binding, comparable within an allelic series)
binding signal (HOXA2 [27]): 12.6 upbm affinity estimate (log intensity, higher = more binding, comparable within an allelic series)
binding signal (VAX1 [30]): 13.1 upbm affinity estimate (log intensity, higher = more binding, comparable within an allelic series)
